Each structure is given as a SMILES string. The panel holds about 83,000 compounds, 20% with a hit somewhere; the sample as a whole holds those more often.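 How to read the values: 0–100, growth inhibition (40 = 60% inhibited); 0, no net growth; -100 to 0, cell death (-40 = 40% of starting cells died; -100 = all dead).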 Values without a mark were called inactive. Active and inactive are the calls of the source. Rule for the calls: active = growth percent below 10; inactive = the rest.

In one assay the test system is ACHN renal. Briefly: NCI-60 one-dose screen, 48 h (100 = growth as untreated, 0 = no growth, -100 = all killed). The following applies: 10 µM unless noted.
As to `O=C(Nc1ccc(S(=O)(=O)N2CCCCC2)cc1)C(Cl)Cl`, the growth was 109%.
As to `O=C(c1ccc(Cl)cc1)C1[C@H](c2ccccc2Cl)[C@@H](c2ccccc2)NC12C(=O)Nc1ccccc12` (some centres not stated), the growth is 1.1% (active).
On the same count and under the same terms, the figure for `O=C(c1ccc(O)cc1)C1[C@H](c2ccc(Cl)cc2)[C@@H](c2ccccc2)NC12C(=O)Nc1ccccc12` (some centres not stated) is 3.11% (active).
Consider `Cc1ccc2nc(SCc3ccccc3F)n(-c3ccccc3)c(=O)c2c1`, for which the growth is 92.9%.
Still for that read-out and setting: the figure for `CCCCNc1ccc2c3c(cccc13)C(=O)N(NCC(O)COc1ccc3c(C)cc(=O)oc3c1)C2=O` (configuration not stated) is 86.2%; for `c1n[nH]cc1-c1nc2ccc3[nH]ncc3c2c2c1CC1(CC2)COC1` it is 54.6%.
Still for that read-out and setting: the same measure for `CCN1CCN(Cc2ccc(C(=O)Nc3cccc(Nc4ccc5c(OC)cccc5n4)c3)cc2C(F)(F)F)CC1`: -100% (active); for `O=C(NN1C(=O)/C(=C/C=C/c2ccc([N+](=O)[O-])o2)SC1=S)c1ccc([N+](=O)[O-])cc1`: -100% (active); for `C=CCn1c(O)c(N=Nc2nc(-c3cc4ccccc4oc3=O)cs2)c2ccccc21`: 78.4%.
With `CCCCCCCCCCCCCCCCCC(=O)Nc1ccc(OC)cc1`, the growth was 105%.
Same read-out and setting: the same measure for `Cn1cc(-c2cc(N)n3nc(-c4c[nH]c5ccc(Cl)cc45)cc3n2)c2cc(Br)cnc21`: -76.3% (active).
Same read-out and setting: the same measure for `COC(=O)c1ccc(-c2c(-c3ccccc3)c(F)c3oc(C(=O)OC)c(N)c3c2-c2ccccc2)cc1`: 102%; for `COc1ccc(-c2nc3ccccc3n2CC(=O)N=Nc2c(O)[nH]c3ccc(Br)cc23)cc1`: 87.8%.
On the same count and under the same terms, the same measure for `O=C(N/N=C/c1c[nH]c2ccccc12)Nc1ccccc1Cl`: 10.7%; for `COc1ccc(CCC2NCCc3c(Br)c4c(c(OC)c32)OCO4)cc1` (configuration not stated): 15.5%; for `CN(C)c1nc(NCCNS(=O)(=O)c2ccc(C(=O)/C=C/c3ccc(Cl)cc3)cc2)nc(N2CCOCC2)n1`: 21.8%.
`COc1ccccc1NC(=O)N/N=C/c1c[nH]c2ccccc12`: the growth is 25.8%.
For `O=C1/C(=C/c2cnc(-c3ccccc3)s2)SC(=S)N1Cc1ccc2c(c1)OCO2`, the growth is 42.1%.
On the same count and under the same terms, the figure for `N#CC1=C(c2cccs2)Nc2c(c(-c3ccccc3)nn2-c2ccccc2)C12C(=O)Nc1ccccc12` (configuration not stated) is -26.9% (active).
Same read-out and setting: the figure for `COc1ccc2[nH]c(=O)cc(-n3ncc(C(=O)/C=C/c4cc(OC)c(OC)c(OC)c4)c3C)c2c1` is -14.9% (active); for `C[C@H](NC(=O)c1ccc2c(-c3ccc(C(F)(F)F)cc3)cccc2c1)c1ccccn1` it is 41.1%; for `Cn1cc(Nc2ncnc(-c3ccc(N4CCCC4)c(C#N)c3)n2)cn1` it is 52.3%.
Still for that read-out and setting: the same measure for `CCCCCCCCc1cccc(CC(=O)Nc2ccc(C)cc2C(=O)O)c1`: 46.7% [25 µM]; for `O=C1CCC(N2C(=O)c3cccc(NCCCCCC(=O)N4CCN(c5ccc6nc7c(nc6c5C(F)(F)F)C(=O)c5ncccc5C7=O)CC4)c3C2=O)C(=O)N1` (configuration not stated): -70.8% (active); for `CN1C(=O)/C(=C\C(=O)c2cc3ccccc3oc2=O)c2ccccc21`: 25.3%.
As for `Cc1ccc2nc(NC(=O)Nc3cccc(Cl)c3)sc2c1`, the growth is 105%.
On to `O=C1Nc2ccccc2/C1=C\c1ccc(OCC(=O)c2ccc(Br)cc2)cc1`, for which the growth was 70%.
In the case of `COc1ccc2[nH]cc(-c3cc(N)n4nc(-c5c[nH]c6ccccc56)cc4n3)c2c1`, the growth was 8.14% (active).
On the same count and under the same terms, the same measure for `Cn1cc(-c2cc(N)n3nc(-c4c[nH]c5ccc(Cl)cc45)cc3n2)c2cccnc21`: -98.8% (active); for `Cc1ccc(-c2cc(C(=O)N=Nc3c(O)[nH]c4ccc(F)cc34)c3ccccc3n2)cc1`: 42.8%; for `O=C(NN1C(=O)/C(=C/C=C/c2ccc([N+](=O)[O-])o2)SC1=S)c1ccncc1`: -100% (active).

The next assay concerns CAKI-1 renal. The assay is described as above. To be noted: 1 µM.
Take `CC/C(=C(/c1ccc(O)cc1)c1ccc(OCCN(C)C(=O)COCCOCCNC(=O)c2ccc3c(c2)CN([C@@H]2CCC(=O)NC2=O)C3=O)cc1)c1ccccc1`: the growth is 99.3%.
The same measure, in the same setting: the figure for `CC/C(=C(/c1ccc(O)cc1)c1ccc(OCCN(C)C(=O)CCOCCNC(=O)Cc2ccc3c(c2)CN([C@@H]2CCC(=O)NC2=O)C3=O)cc1)c1ccccc1` is 99%.
Still for that read-out and setting: the figure for `CC/C(=C(/c1ccc(O)cc1)c1ccc(OCCN(C)C(=O)COCCOCCNC(=O)Cc2ccc3c(c2)CN([C@@H]2CCC(=O)NC2=O)C3=O)cc1)c1ccccc1` is 99.8%; for `CC/C(=C(\c1ccc(O)cc1)c1ccc(OCCNC)cc1)c1ccccc1` it is 98.9%.
`CC/C(=C(\c1ccc(O)cc1)c1ccc(OCCN(C)C(=O)CCOCCNC(=O)c2ccc3c(c2)CN([C@@H]2CCC(=O)NC2=O)C3=O)cc1)c1ccccc1`: the growth was 101%.
The same measure, in the same setting: the same measure for `CC/C(=C(\c1ccc(O)cc1)c1ccc(OCCN(C)C(=O)COCCNC(=O)Cc2ccc3c(c2)CN([C@@H]2CCC(=O)NC2=O)C3=O)cc1)c1ccccc1`: 99.2%.
